Reference: PubChem BioAssay (NCI)
“And” between values parts separate entries of the source, which are not always exact repeats. Equal entries are not always repeated. About 83,000 compounds went through this panel and 20% of them were active in at least one assay; those are over-represented in the sample as a whole.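 Results are percent growth after 48 hours of single-concentration exposure. 100 means growth as in untreated cells, lower positive values show inhibition; negative values down to -100 show cell death.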 The source made the active and inactive calls. How the source made its calls: active means growth percent below 10; inactive means the rest.

Columns and labels:
Assay in all cases: NCI-60 one-dose screen, 48 h (100 = growth as untreated, 0 = no growth, -100 = all killed)
Conditions in all cases: 10 µM unless noted
[1] = test system: HCT-15 colon
[2] = test system: HT29 colon
[3] = test system: SNB-75 CNS
[4] = test system: U251 CNS
[5] = test system: PC-3 prostate
[6] = test system: SK-MEL-5 melanoma
[7] = test system: UACC-62 melanoma
[8] = test system: SK-MEL-28 melanoma
[9] = test system: SK-MEL-2 melanoma
[10] = test system: EKVX NSCLC
[11] = test system: SN12C renal
[12] = test system: UO-31 renal
[13] = test system: TK-10 renal
[14] = test system: ACHN renal
[15] = test system: CAKI-1 renal
[16] = test system: CCRF-CEM leukemia
[17] = test system: MOLT-4 leukemia
[18] = test system: LOX IMVI melanoma
[19] = test system: A498 renal

Measured: growth

C=C(Cl)C(=NC(C)(C)C)Nc1ccccc1C
inactive: [1] 101% | [2] 37.6% | [3] 85.7% | [4] 83.9% | [5] 77.3% | [6] 95.4% | [7] 59.7% | [8] 98.4% | [9] 139% | [10] 90.4% | [11] 83.5% | [12] 80.7% | [13] 106% | [14] 91% | [15] 104% | [16] 98.1% | [17] 72.2%

COC(=O)c1nc(=S)[nH]c(C(=O)OC)c1C(=O)c1ccc2ccccc2c1
inactive: [1] 99.2% | [2] 112% | [3] 84.5% | [4] 97.6% | [5] 93.5% | [6] 98.9% | [7] 89.4% | [18] 94.7% | [8] 106% | [9] 104% | [10] 103% | [11] 97.2% | [12] 81% | [13] 109% | [14] 101% | [15] 86.2% | [19] 119% | [16] 102% | [17] 103%

CCCCCCCCCCCCCCCCN(CC)CC
inactive: [19] 107%
active: [1] -90.2% | [2] -56.8% | [3] -22.6% | [4] -66.8% | [5] 0.915% | [6] -97.7% | [7] -86.6% | [9] -79.9% | [10] -88.5% | [11] -83.5% | [12] -69.3% | [13] -89.4% | [14] -57.4% | [15] -81.9% | [16] -13.4% | [17] -71.2%

O=C(Nc1ccccc1)Oc1c(Cl)c(Cl)c(Cl)c(Cl)c1Cl
inactive: [1] 102% and 99.8% | [2] 104% and 96.6% | [3] 93.1% and 77.4% | [4] 99% and 100% | [5] 95.6% and 93.6% | [6] 101% and 96.1% | [7] 88.8% and 89.5% | [8] 119% and 101% | [9] 95.6% and 101% | [10] 97.7% and 87.2% | [11] 99.4% and 92.7% | [12] 73.9% and 83.2% | [13] 100% | [14] 99.1% and 93.6% | [15] 93.1% and 89.7% | [19] 95.9% and 76.8% | [16] 93.6% and 101% | [17] 90.8% and 96.1%

CN(C)CCOc1ccc2c(c1)C(=O)/C(=C\c1ncc([N+](=O)[O-])n1C)C2
active: [1] -10.2% | [2] -32.6% | [3] -86.6% | [4] -14.4% | [5] -11.2% | [6] -97.6% | [7] -59.7% | [8] -71.2% | [9] -72.5% | [10] -18.9% | [11] 0.0262% | [12] -36.7% | [13] -9.94% | [14] -31.9% | [15] -19.2% | [16] -61.1% | [17] -32.1%

CCCCCCCCCCCCCCNCc1ccccc1
inactive: [1] 45.6% | [2] 26.1% | [3] 82.7% | [4] 57.6% | [5] 81.7% | [6] 62.4% | [7] 99.1% | [18] 53.3% | [8] 82.4% | [9] 96.4% | [10] 93.4% | [11] 79% | [12] 62.4% | [13] 103% | [14] 90.9% | [15] 82.2% | [19] 92.7% | [16] 60.5% | [17] 56.4%

CNC(=O)N/N=C/c1ccc([N+](=O)[O-])o1
inactive: [1] 107% | [2] 102% | [3] 114% | [4] 96.9% | [5] 92.7% | [6] 98.6% | [7] 88.9% | [18] 89.1% | [9] 97.1% | [10] 107% | [11] 90.7% | [12] 90.5% | [13] 111% | [14] 106% | [15] 114% | [19] 102% | [16] 96.8% | [17] 82.7%

O=C(Oc1cccc2cccnc12)c1ccccc1
inactive: [1] 77.6% and 101% | [2] 87.1% and 99.8% | [3] 85.4% and 96.2% | [4] 82.8% and 113% | [5] 81.1% and 93.8% | [6] 105% and 100% | [8] 82.4% and 103% | [9] 110% and 96.7% | [10] 91% and 107% | [11] 86% and 104% | [12] 78.6% and 82% | [13] 106% and 107% | [14] 96.5% and 104% | [15] 89.7% | [19] 117% | [16] 23.7% and 102% | [17] 80%

Cc1c2ccccc2c(C)c2c1ccc1ccccc12
inactive: [1] 90.3% | [2] 92.9% | [3] 88.1% | [4] 94.5% | [5] 83% | [6] 93.1% | [7] 80.5% | [8] 92.8% | [9] 98.6% | [10] 88.7% | [11] 94.3% | [12] 80.3% | [13] 111% | [14] 97.2% | [15] 89% | [19] 81.1% | [16] 88.9% | [17] 71.1%
